Measured values reported in the supplement of paper PMC13380429.

Test system: Vero E6 infected with SARS-CoV-2
Assay: inhibition of SARS-CoV-2 cytopathic effect; higher = more antiviral protection, active = above 15
Conditions: 48 h

Measured: inhibition of SARS-CoV-2 cytopathic effect

NCCNCCNCCN [trientine]
inactive: 1 nM -0.43% | 8.33 nM 2.23% | 100 nM 1.04% | 833.33 nM 2.74% | 10000 nM -1.84%

O=C(N[C@@H](Cc1c[nH]c2ccccc12)C(=O)O)c1ccc(Cl)cc1 [benzotript]
inactive: 1 nM 1.07% | 8.33 nM 1.9% | 100 nM 2.83% | 833.33 nM 2.01% | 10000 nM 3.35%

CN(C)Cc1ccc(-c2nc3cccc4c3n2CCNC4=O)cc1
inactive: 1 nM 0.51% | 8.33 nM 4.23% | 100 nM 3.95% | 833.33 nM 1.65% | 10000 nM 6.38%

CC(=O)[C@H]1CC[C@H]2[C@@H]3CC=C4C[C@@H](O)CC[C@]4(C)[C@H]3CC[C@]12C [pregnenolone]
inactive: 1 nM -0.59% | 8.33 nM 3.91% | 100 nM -5.44% | 833.33 nM -1.71% | 10000 nM -3.04%

C[C@@H]1c2ccccc2CN1CC1=NCCN1 (racemic)
inactive: 1 nM -1.04% | 8.33 nM -0.79% | 100 nM -0.96% | 833.33 nM 1.02% | 10000 nM -0.71%

CNC1CC(N)C(O)C(OC2OC(CO)C(O)C3OC4(OC(C(N)CO)C(O)C(O)C4O)OC23)C1O (stereo not given) [Hygromycin B]
inactive: 1 nM -0.42% | 8.33 nM -1.63% | 100 nM -0.49% | 833.33 nM -1.13% | 10000 nM 1.46%

O=C(O)c1cc(O)c2c(c1)C(=O)c1cccc(O)c1C2=O [rhein]
inactive: 1 nM -0.32% | 8.33 nM -0.35% | 100 nM -3.51% | 833.33 nM -0.03% | 10000 nM -2.1%

COc1ccc(C(=O)NCc2cccnc2)cc1C(=O)NCc1cccnc1 [picotamide]
inactive: 1 nM -0.44% | 8.33 nM 2.62% | 100 nM 0.96% | 833.33 nM 0.22% | 10000 nM -1.62%

C/C(=C\C(=O)Nc1ccccc1C(=O)O)c1ccc2ccccc2c1
inactive: 1 nM 3.55% | 8.33 nM 3.85% | 100 nM 1.03% | 833.33 nM 1.37% | 10000 nM -2.89%

CCOC(N)=O [urethane]
inactive: 1 nM -3.1% | 8.33 nM -4.31% | 100 nM -0.41% | 833.33 nM -2.2% | 10000 nM 1.53%

Oc1cc(O)c2cc(O)c(-c3cc(O)c(O)c(O)c3)[o+]c2c1 [delphinidin]
inactive: 1 nM -3.03% | 8.33 nM -3.65% | 100 nM -0.94% | 833.33 nM -1.2% | 10000 nM -3.76%

CN(CCOc1ccc(C[C@H](Nc2ccccc2C(=O)c2ccccc2)C(=O)O)cc1)c1ccccn1
inactive: 1 nM 2.1% | 8.33 nM 2.86% | 100 nM 0.52% | 833.33 nM 0.58% | 10000 nM -1.74%

CCn1c(=O)[nH]c2cc(Cl)c(Cl)cc21
inactive: 1 nM 0.36% | 8.33 nM 1.8% | 100 nM 0.73% | 833.33 nM -2.68% | 10000 nM -2.08%

Cc1cc(C(=O)Nc2cccc(C(=O)Nc3cccc(C(F)(F)F)c3)c2)on1
inactive: 1 nM 0.37% | 8.33 nM 3.92% | 100 nM -2.18% | 833.33 nM -1.26% | 10000 nM -3.26%

O=C(CCCN1CCC2(CC1)C(=O)NCN2c1ccccc1)c1ccc(F)cc1 [spiperone]
active: 10000 nM 81.1%
inactive: 1 nM 1.92% | 8.33 nM 1.62% | 100 nM 0.95% | 833.33 nM 9.61%

CCN(CC)CCOc1ccc(C(O)(Cc2ccc(Cl)cc2)c2ccc(C)cc2)cc1 (stereo not given) [Triparanol]
active: 10000 nM 51.4%
inactive: 1 nM -0.73% | 8.33 nM 1.69% | 100 nM -1.43% | 833.33 nM -2.54%

O=C(O)C(Cc1ccccc1[N+](=O)[O-])=NNc1nc(-c2ccc(Cl)c(Cl)c2)cs1
inactive: 1 nM 4.49% | 8.33 nM -0.65% | 100 nM -1.01% | 833.33 nM 3.78% | 10000 nM 0.02%

Oc1c(CN2CCCC2)cc(COCc2ccccc2)c2cccnc12
inactive: 1 nM -1.11% | 8.33 nM -0.88% | 100 nM 0.87% | 833.33 nM -0.42% | 10000 nM 2.93%

Cc1c(Cl)cccc1S(=O)(=O)Nc1nc(NCCc2ccccc2)nc2c1CN(Cc1ccccc1)CC2
inactive: 1 nM 5.62% | 8.33 nM 1.85% | 100 nM 0.14% | 833.33 nM 0.89% | 10000 nM -1.37%
